Results as given in PubChem BioAssay AID1159580 (chemical genetic matrix, 2015).
The campaign covered roughly 5,500 compounds. About 2,000 (36%) were called active. About 18% were inconclusive and are not listed. No stated cut-off is given here; in the data, active means normalized growth mostly below about 0.91 (no sharp cut-off); inconclusive means no clear call, values can overlap the other calls; inactive means mostly above about 0.92. This is one part of the list.

Experiment: chemical genetic growth profiling, strain panel (AID 1159580);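 further: tested at 20 µM; growth read once vehicle control cultures reached saturation at 30 °C; 1 = growth at the plate median or of vehicle wells; lower values mean less growth of the strain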
Conditions: S. cerevisiae deletion strains, growth OD

Measured: normalized growth

Nc1ccc(N=Nc2ccc(S(N)(=O)=O)cc2)c2ccccc12
inactive: locus YAL013W, strain DEP1, hits give low values 0.999 | locus YBR229C, strain ROT2, hits give low values 1 | locus YCL061C, strain MRC1, hits give low values 0.998 | locus YDL101C, strain DUN1, hits give low values 0.98 | locus YDR150W, strain NUM1, hits give low values 0.906 | locus YEL061C, strain CIN8, hits give low values 0.989 | locus YGR078C, strain PAC10, hits give low values 1 | locus YGR229C, strain SMI1, hits give low values 1 | locus YHR030C, strain SLT2, hits give low values 1.04 | locus YHR087W, strain rtc3, hits give low values 0.995 | locus YJL187C, strain SWE1, hits give low values 1.01 | locus YJR043C, strain POL32, hits give low values 1 | locus YJR075W, strain HOC1, hits give low values 1.02 | locus YLR039C, strain RIC1, hits give low values 0.983 | locus YLR058C, strain SHM2 (second series), hits give low values 1.01 | locus YLR085C, strain ARP6, hits give low values 1.03 | locus YLR262C, strain YPT6, hits give low values 1 | locus YML094W, strain GIM5, hits give low values 0.986 | locus YMR219W, strain ESC1, hits give low values 0.994 | locus YMR263W, strain SAP30, hits give low values 0.916 | locus YNL153C, strain GIM3, hits give low values 1 | locus YNL298W, strain CLA4 (second series), hits give low values 0.982 | locus YNL322C, strain KRE1, hits give low values 0.997 | locus YNR030W, strain Alg12, hits give low values 1.01 | locus YPL055C, strain LGE1, hits give low values 0.893 | locus YPL241C, strain CIN2, hits give low values 1 | locus YPR135W, strain CTF4, hits give low values 1.06
